Experiment [1] is described as follows: qHTS assay to identify small molecule inhibitors of chordoma cells - UCH-1 (AID 1259355). Note: % is set by controls: 0 for no effect and ±100 for the full control effect; nearly all actives have a fitted effect of over 55% in size. The procedure, abridged:
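A 48hr growth-inhibition format: each drug tested at 15 concentrations together with added auranofin, camptothecin, doxorubicin, rubitecan and topotecan, with cell viability quantified as CellTiter-Glo luminescence.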

Experiment [2] is described as follows: qHTS assay to identify small molecule inhibitors of chordoma cells - UCH-2 (AID 1259356; note: % is set by controls: 0 for no effect and ±100 for the full control effect). (In general: qHTS replaces the single test concentration by a dilution series.)
Experiment [3] can be described thus: P-glycoprotein substrates identified in KB-8-5-11 adenocarcinoma cell line, qHTS therapeutic library screen (AID 1346987). Note: % is set by controls: 0 for no effect and ±100 for the full control effect; nearly all actives have a fitted effect of over 65% in size. The conditions noted are these: outcome: dose series up to 44.5 µM unless noted. In outline:
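Compounds are pinned in dose-response onto KB-8-5-11 cells (500 cells/well, colchicine-free medium) and left 72 h at 37 degree C. CellTiter-Glo luminescence then yields AC50 values.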

A short description of experiment [4]: qHTS profiling of the MIPE4 collection as inhibitors of Plasmodium falciparum (DD2) proliferation (AID 743345; call rule not given here). To be noted: P. falciparum Dd2 in erythrocytes, SYBR Green DNA, 72 h; at 28.5 µM (top of the series). In outline:
(§1)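 Parasite DNA was quantified by SYBR Green I fluorescence (ex 485, em 535 nm) after overnight lysis in saponin/Triton buffer at room temperature. Cultures at 0.3% parasitemia and 2.5% hematocrit were first exposed to compound for 72 h at 37 C; signals were normalised to artemisinin (0.29 uM) and vehicle wells.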

Experiment [5] is described as follows: qHTS profiling of the MIPE4 collection as inhibitors of Plasmodium falciparum (DD2) proliferation (Rep 2) (AID 743346; call rule not given here). To be noted: P. falciparum Dd2 in erythrocytes, SYBR Green DNA, 72 h; at 28.5 µM (top of the series). In outline:
as §1

A short description of experiment [6]: qHTS profiling of the MIPE4 collection as inhibitors of Plasmodium falciparum (HB3) proliferation (AID 743347; call rule not given here;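 note: plate controls were DMSO vehicle wells for no effect and artemisinin wells for full effect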). To be noted: P. falciparum HB3 in erythrocytes, SYBR Green DNA, 72 h; at 28.5 µM (top of the series). In outline: as §1
Experiment [7] has as its target Atrial natriuretic peptide receptor 1 (Homo sapiens) (UniProt P16066). The experiment in a line: Natriuretic polypeptide receptor (hNpr1) antagonism - Pilot screen (AID 1347049; calls by dose curve;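 note: HEK293 cells with hNpr1 and GloSensor cGMP luciferase stimulated by 0.1 nM hNppA; agonist-evoked cGMP luminescence read 20 min after hNppA addition; % is set by controls: 0 for no effect and ±100 for the full control effect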). In outline: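 Cells expressing receptor plus cGMP biosensor are seeded and incubated overnight at 37C, then loaded with GloSensor reagent (2% final) at room temperature for 2 h. Library compounds go on for 30 min. A pre-read precedes agonist (hNppA, 0.1 nM final) and a 20-min readout.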

Experiment [8] addresses Tyrosine-protein phosphatase non-receptor type substrate 1 (Homo sapiens) + Leukocyte surface antigen CD47 (Homo sapiens) (UniProt P78324+Q08722). The experiment in a line: CD47-SIRPalpha protein protein interaction - LANCE assay qHTS validation (AID 1347057; active = well fitted curve in the direction sought with a large enough effect in the signal ratio, with a control signal flat, not every such curve was filed as active; the % refers to the signal ratio; note: 0% is about no effect). The procedure, abridged: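 Inhibition of soluble CD47/SIRPalpha ectodomain association by titrated compounds, measured as 665/615 nm time-resolved FRET ratio after sequential 30 min room-temperature incubations.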

Experiment [9] concerns the target Parathyroid hormone/parathyroid hormone-related peptide receptor (Homo sapiens) (UniProt Q03431). The experiment in a line: qHTS for PTHR1 Agonists: Optimization Screen against the NCGC LOPAC library (AID 1347079).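 Note: GloSensor cAMP luminescence in HEK-293 GP2 cells expressing human PTHR1 with IBMX; 0% is about no effect.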 The procedure, abridged: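 HEK-293 GP2 cells, PTHR1 + GloSensor cAMP; 3000 cells/well, o/n. Luciferin + IBMX 0.5mM each (stock), 1 hr 37C. Cpd titration, 1 hr 37C. Lum after 15 min RT. Ctrl M-PTH(1-15) top 10uM.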

Experiment [10] concerns the target Atrial natriuretic peptide receptor 1 (Homo sapiens) (UniProt P16066). The experiment is described as follows: Natriuretic polypeptide receptor (hNpr1) antagonism - Pilot CMLD screen (AID 1347052; calls by dose curve;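 note: HEK293 cells with hNpr1 stimulated by hNppA peptide at 0.1 nM; cGMP level read as GloSensor luciferase luminescence after agonist stimulation; % is set by controls: 0 for no effect and ±100 for the full control effect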). On the procedure:
In order to identify small molecular compounds that inhibit the hNpr1 receptor we developed a high-throughput assay to measure inhibition of the guanylate cyclase activity of the receptor. cGMP production was measured using a circular permutated Firefly luciferase (FLuc) enzyme functionally linked to the cGMP binding domain of human phosphodiesterase 5 (GloSensor technology pGS-40F, (Fan, F. et al. 2008). The cGMP-sensor was expressed in human embryonic kidney 293 (HEK-293) cells and FLuc activity was measured after stimulation with hNrp agonist peptide. hNrp agonists activates the receptor's associated guanylyl cyclase (GC) domain producing cGMP which then binds to the GloSensor resulting in FLuc activation, the enzymatic activity of which can be measured as bioluminescence with addition of luciferin substrate.
This assay was initially piloted by testing with a small library of specialty compounds.
PROTOCOL TABLES (as described by Inglese J, Shamu CE and Guy RK. 2007)
SEQUENCE No. (e.g., 1, 2, 3, etc.); […] (e.g., Cells, Incubation, Reagent, etc.); VALUE and DESCRIPTION.
1. Cells. […]
7. […] GloSensor baseline pre-read luminescence measured using CCD-based camera (Viewlux). […]
10. […] GloSensor post-hNppA luminescence measured using CCD-based camera (Viewlux). […]
1. […] Cells counted with Invitrogen Countess (30,000,000 - 50,000,000 cells/flask). […]

Experiment [11] can be described thus: NS1 protein of Zika virus - qHTS assay to identify small molecule inhibitors in human HEK 293 cells (AID 1347053).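 Note: plate controls were infected untreated cells for no effect and uninfected cells for full effect; nearly all actives have a fitted effect of over 55% in size.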 In outline:
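TR-FRET signal from two anti-ZIKV NS1 antibodies quantified NS1 in HEK 293 cells 24 h after MR766 infection at MOI = 0.5; compounds were added 1 h before virus. Uninfected cells and infected cells defined the NS1 normalization range.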

Experiment [12] in a line: qHTS of pediatric cancer cell lines to identify multiple opportunities for drug repurposing: Primary screen for TC32 cells (AID 1347089). Note: % is set by controls: 0 for no effect and ±100 for the full control effect; nearly all actives have a fitted effect of over 60% in size. In outline:
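Measured quantity: luminescence from CellTiter-Glo, reflecting metabolically active TC32 cells following 48 h of compound. Curves came straight from multi-point titrations, with 8 or 11 points in primary and 11 in confirmatory screening.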

Experiment [13] in a line: qHTS of pediatric cancer cell lines to identify multiple opportunities for drug repurposing: Primary screen for DAOY cells (AID 1347090).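 Note: plate controls were DMSO for no effect and bortezomib for full effect; nearly all actives have a fitted effect of over 55% in size.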 The procedure, abridged: (§2)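 Eight- or eleven-point concentration series, 48 h treatment at 37 degrees C in growth media; readout CellTiter-Glo luminescence. Potency and efficacy were taken from the concentration-response curves.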
Experiment [14] can be described thus: qHTS of pediatric cancer cell lines to identify multiple opportunities for drug repurposing: Primary screen for SJ-GBM2 cells (AID 1347091).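 Note: plate controls were DMSO neutral control for no effect and bortezomib for full effect.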 The procedure, abridged: as §2
A short description of experiment [15]: qHTS of pediatric cancer cell lines to identify multiple opportunities for drug repurposing: Primary screen for A673 cells (AID 1347092). Note: % is set by controls: 0 for no effect and ±100 for the full control effect; nearly all actives have a fitted effect of over 45% in size. In outline: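 Cells are plated, rested 5 h, dosed by pintool, incubated 48 h, then lysed with CellTiter-Glo and read by luminescence. DMSO is the neutral control; bortezomib at 2.3 uM final is the positive control.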
Experiment [16] is described as follows: qHTS of pediatric cancer cell lines to identify multiple opportunities for drug repurposing: Primary screen for SK-N-MC cells (AID 1347093).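 Note: plate controls were DMSO neutral control for no effect and bortezomib for full effect.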 In outline:
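Metabolically active cells were quantified by ATP-dependent luminescence (CellTiter-Glo, 15 min at room temperature) following 48 h treatment. Cells had been plated at 500-1,000 per well and settled for 5 h beforehand.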

Experiment [17] in a line: qHTS of pediatric cancer cell lines to identify multiple opportunities for drug repurposing: Primary screen for BT-37 cells (AID 1347094).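 Note: plate controls were DMSO for no effect and bortezomib for full effect.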 The procedure, abridged: (§3)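 Luminescence from CellTiter-Glo served as readout of metabolically active cells after 48 h compound exposure. Titrations: MIPE 11-point, from 0.78 nM; NPC 8-point, from 0.59 nM (final). Concentration-response curves came straight from the primary screen.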

Experiment [18] is described as follows: qHTS of pediatric cancer cell lines to identify multiple opportunities for drug repurposing: Primary screen for NB-EBc1 cells (AID 1347095).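 Note: plate controls were DMSO neutral control for no effect and bortezomib for full effect.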 In outline:
as §3

A short description of experiment [19]: qHTS of pediatric cancer cell lines to identify multiple opportunities for drug repurposing: Primary screen for U-2 OS cells (AID 1347096).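 Note: plate controls were DMSO wells for no effect and bortezomib positive control wells for full effect; nearly all actives have a fitted effect of over 50% in size.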 The procedure, abridged: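 Cells (500-1,000/well) in growth media were settled 5 h at 37 degrees C, then given compounds for 48 h. Viability was read as CellTiter-Glo luminescence. Primary runs used MIPE at 11 points (0.78 nM-46 µM) and NPC at 8 points (0.59 nM-46 µM); follow-ups used 11 points.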

Inconclusive results are not listed. Active and inactive are the calls of the source. Unless noted, calls come from the whole dose curve; as a rule, active = well fitted curve in the direction sought with a large enough effect; inconclusive = small, poorly fitted or top-dose-only effect, or another doubt; inactive = no such curve, though single readings can be large; an effect the other way counts as inactive or inconclusive.

Atrial natriuretic peptide receptor 1 (Homo sapiens), sequence (P16066 whole entry, looked up, the tested form may be a part): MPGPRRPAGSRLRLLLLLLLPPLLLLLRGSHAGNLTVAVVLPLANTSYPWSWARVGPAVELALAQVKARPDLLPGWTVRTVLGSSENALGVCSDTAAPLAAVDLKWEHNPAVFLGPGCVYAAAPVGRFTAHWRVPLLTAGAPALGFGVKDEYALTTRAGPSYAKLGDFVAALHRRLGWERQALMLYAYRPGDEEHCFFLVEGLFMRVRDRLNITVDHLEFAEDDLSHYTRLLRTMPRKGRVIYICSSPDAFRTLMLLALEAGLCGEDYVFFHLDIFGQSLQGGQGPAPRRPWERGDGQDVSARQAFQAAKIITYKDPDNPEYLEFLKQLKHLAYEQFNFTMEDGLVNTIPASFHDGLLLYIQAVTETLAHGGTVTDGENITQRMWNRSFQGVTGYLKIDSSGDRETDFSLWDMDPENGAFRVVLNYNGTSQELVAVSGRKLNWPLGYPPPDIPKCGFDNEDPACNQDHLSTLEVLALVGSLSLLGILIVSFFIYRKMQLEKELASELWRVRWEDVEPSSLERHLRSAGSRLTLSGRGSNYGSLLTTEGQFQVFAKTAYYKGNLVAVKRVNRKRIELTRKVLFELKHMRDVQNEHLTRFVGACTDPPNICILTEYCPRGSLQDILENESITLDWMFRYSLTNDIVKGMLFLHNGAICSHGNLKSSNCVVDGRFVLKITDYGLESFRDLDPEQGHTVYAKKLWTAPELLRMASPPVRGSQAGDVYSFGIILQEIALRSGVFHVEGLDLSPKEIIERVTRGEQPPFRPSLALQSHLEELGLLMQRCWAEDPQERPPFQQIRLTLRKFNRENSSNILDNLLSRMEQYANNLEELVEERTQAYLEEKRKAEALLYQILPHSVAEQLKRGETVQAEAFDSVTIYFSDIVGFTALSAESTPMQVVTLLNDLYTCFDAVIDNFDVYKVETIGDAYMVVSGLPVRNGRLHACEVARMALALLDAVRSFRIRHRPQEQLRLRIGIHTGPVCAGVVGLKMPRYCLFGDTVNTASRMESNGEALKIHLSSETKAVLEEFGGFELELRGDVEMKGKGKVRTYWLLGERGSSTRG
Parathyroid hormone/parathyroid hormone-related peptide receptor (Homo sapiens), sequence (Q03431 whole entry, looked up): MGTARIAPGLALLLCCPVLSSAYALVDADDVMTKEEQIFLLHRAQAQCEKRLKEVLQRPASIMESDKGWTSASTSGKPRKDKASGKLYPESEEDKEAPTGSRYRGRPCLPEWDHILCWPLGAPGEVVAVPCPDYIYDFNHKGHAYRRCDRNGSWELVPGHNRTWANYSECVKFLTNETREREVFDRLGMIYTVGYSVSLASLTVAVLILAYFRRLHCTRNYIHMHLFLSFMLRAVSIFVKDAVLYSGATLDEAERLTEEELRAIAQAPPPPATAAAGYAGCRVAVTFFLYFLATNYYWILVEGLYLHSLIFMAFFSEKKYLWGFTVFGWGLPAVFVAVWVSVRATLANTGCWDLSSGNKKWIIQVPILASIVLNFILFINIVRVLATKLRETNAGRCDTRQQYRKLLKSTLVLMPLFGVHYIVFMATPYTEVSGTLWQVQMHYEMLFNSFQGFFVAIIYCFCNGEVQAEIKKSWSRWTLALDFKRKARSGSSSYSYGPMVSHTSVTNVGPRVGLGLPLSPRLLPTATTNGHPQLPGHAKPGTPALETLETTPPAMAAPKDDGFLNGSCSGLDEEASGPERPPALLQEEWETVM
Tyrosine-protein phosphatase non-receptor type substrate 1 (Homo sapiens) + Leukocyte surface antigen CD47 (Homo sapiens), sequence (P78324 whole entry, looked up, the tested form may be a part): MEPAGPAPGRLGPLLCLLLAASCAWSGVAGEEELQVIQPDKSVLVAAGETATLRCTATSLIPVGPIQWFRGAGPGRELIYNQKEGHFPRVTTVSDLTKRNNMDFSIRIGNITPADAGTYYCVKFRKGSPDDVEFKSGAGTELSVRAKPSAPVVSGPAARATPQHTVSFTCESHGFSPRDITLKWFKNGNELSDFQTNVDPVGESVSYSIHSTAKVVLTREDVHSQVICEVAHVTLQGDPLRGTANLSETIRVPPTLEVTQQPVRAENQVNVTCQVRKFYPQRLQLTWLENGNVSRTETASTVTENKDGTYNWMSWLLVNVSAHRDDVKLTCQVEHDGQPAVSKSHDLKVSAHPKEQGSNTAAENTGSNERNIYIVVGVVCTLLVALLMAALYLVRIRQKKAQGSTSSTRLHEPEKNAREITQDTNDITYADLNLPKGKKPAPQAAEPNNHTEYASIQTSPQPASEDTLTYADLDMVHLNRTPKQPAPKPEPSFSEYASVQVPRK
Tyrosine-protein phosphatase non-receptor type substrate 1 (Homo sapiens) + Leukocyte surface antigen CD47 (Homo sapiens), sequence (Q08722 whole entry, looked up, the tested form may be a part): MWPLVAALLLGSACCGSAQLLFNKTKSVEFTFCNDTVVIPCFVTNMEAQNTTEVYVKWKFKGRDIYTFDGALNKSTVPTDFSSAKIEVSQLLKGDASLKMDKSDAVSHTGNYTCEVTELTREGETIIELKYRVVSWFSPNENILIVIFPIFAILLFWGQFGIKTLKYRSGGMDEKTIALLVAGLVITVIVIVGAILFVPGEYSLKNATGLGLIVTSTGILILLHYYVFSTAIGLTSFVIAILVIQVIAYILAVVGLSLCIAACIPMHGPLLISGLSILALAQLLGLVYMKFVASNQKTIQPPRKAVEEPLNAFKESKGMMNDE

For the compound `O=C1c2ccccc2C(=O)C1c1ccc(F)cc1`, the Potency entry in [1], in [2] and in experiment [3] was “inactive” in each case.

Compound `C#C[C@]1(O)CC[C@@H]2[C@H]3CCC4=CC(=O)CC[C@H]4[C@H]3C(=C)C[C@@]21CC` returned a parasite growth remaining, % of DMSO control (lower = more inhibition) in experiment [4] of 82.2%. The compound further came in with a parasite growth, % of control (lower = inhibition) in experiment [5] of 66.9%. The same compound displayed a growth, % of control in experiment [6] of 44.4%.

For the compound `Oc1ccc(/C=C/c2cc(O)cc(O)c2)cc1`, the compound was classed as inactive in [7], in [8] and in experiment [9].

As for `Cc1c(O)c(=O)ccn1C`, the compound was classed as inactive in experiment [10].

Take `COc1cc(NCCCC(C)N)c2ncccc2c1` (configuration not stated): the Potency result in [1] and in experiment [3] was “inactive” throughout.

For `CC1(C)[C@H]2CC[C@]1(C)[C@H](O)C2`, the Potency result in experiment [1] and in experiment [3] was “inactive” each time.

Take `Nc1ncnc2c1ncn2CCOCP(=O)(O)O`: the Potency result in [1] and in [3] was “inactive” in each case.

In the case of `C=CCCCCCCCCC(=O)OC`, the Potency entry in [1] and in [3] was “inactive” in each case.

As to `COc1ccc2nc(NC(=O)Nc3ccccc3)sc2c1`, the Potency entry in experiment [1], in experiment [2], in experiment [15], in experiment [16] and in [17] was “inactive” each time. Also, the result in [11], in experiment [12], in experiment [13], in experiment [14], in experiment [18] and in experiment [19] was inactive.

Turning to `COC(=O)C(CN)c1c[nH]c2ccc(OC)cc12` (configuration not stated), the Potency entry in experiment [1] and in [3] was “inactive” in each case.

With `Cc1ncc[nH]1`, the Potency result in experiment [1] and in experiment [3] was “inactive” in each case.

For the compound `CCCC1C(=O)N2C(N(C)C)=Nc3ccc(C)cc3N2C1=O` (configuration not stated), the Potency entry in [1] and in experiment [3] was “inactive” in each case.

For `OCCOCCOCCO`, the Potency result in experiment [1] and in experiment [3] was “inactive” each time.

Consider `COc1cc(C)c(/C=C/C(C)=C/C=C/C(C)=C/C(=O)O)c(C)c1C`, for which the Potency result in experiment [1] and in experiment [3] was “inactive” throughout.

For the compound `CC(=O)O[C@@H]1CC2CCC1(C)C2(C)C` (some centres not stated), the Potency entry in experiment [1] and in [3] was “inactive” throughout.

In the case of `c1ccc(-n2cnnn2)cc1`, the Potency result in experiment [1] and in experiment [3] was “inactive” throughout.

With `CCN(CC)CCOc1ccccc1OC`, the Potency entry in experiment [1] and in [3] was “inactive” each time.

`COC(=O)c1ccccc1O`: the Potency result in experiment [1] and in experiment [3] was “inactive” each time.

These data come from PubChem BioAssay (NCATS).
